Shown are actives, neighbours in structure and some others; about 5.9% of the full set was active somewhere.
HepG2 viability = qHTS for Inhibitors of TGF-b: Cytotox Counterscreen; HepG2 CAGA-GFP viability, ATP luminescence, 18 h; Potency, µM (doses to about 46.1 µM), inactives show at the highest dose activity change, negative = cytotoxicity, usual class: cytotoxic; hit rate 0.76% among 410,000; AID 588856, 2011
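CellTiter-Glo luminescence gave cytotoxicity after 18 hours at 37 degrees C. The cells were HepG2 CAGA-GFP in 1% FBS DMEM, stimulated with 500 pg/mL TGF-beta after compound addition. %Activity was normalised to no-cell wells (complete cell-killing) and DMSO (no toxicity), and curves were fitted and classified.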
ATXN2 expr inh = Primary qHTS for Inhibitors of ATXN expression. HEK-293 ATXN2-luciferase reporter, luminescence, 24 h. Potency, µM (titrated, usually from 57 µM), for the others: top-dose activity change, negative = inhibition, hits mostly inhibitors. hit rate 0.72% among 360,000. AID 1745845, 2022; note: % is set by controls: 0 for no effect and ±100 for the full control effect; nearly all actives have a fitted effect of over 55% in size
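qHTS (up to 57 uM final) was run with 24 h compound exposure of reporter cells at 37 °C. Each well was multiplexed: SteadyGlo luminescence measured ATXN2-luciferase expression after a fluorogenic Gly-Phe-AFC viability readout (25 uM final).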
KB-3-1 tox = qHTS assay for MDR1-selective chemotherapeutics: Primary screen using the parental adenocarcinoma cell KB-3-1; AID 1347075, 2019; hit rate 1.4% among 400,000; Potency, µM (highest dose often 46.1 µM), hits mostly cytotoxic; KB-3-1 viability, CellTiter-Glo ATP luminescence, 72 h; note: % is set by controls: 0 for no effect and ±100 for the full control effect; nearly all actives have a fitted effect of over 60% in size
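Luminescent ATP read-out (CellTiter-Glo) measures survival of drug-naive KB-3-1 cells after 72 h compound exposure at 37 °C. Titration series was screened from lowest to highest concentration, with DMSO vehicle plates as background controls.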
S2 tox = Viability Counterscreen for Primary qHTS for Inhibitors of ATXN expression. S2 cells (HEK-293 line with an ATXN2-luciferase reporter) viability, CellTiter-Fluor protease fluorescence, 24 h. Potency, µM (titrated, usually from 56.7 µM), most hits filed as cytotoxic. hit rate 0.49% among 400,000; note: nearly all actives have a fitted effect of over 40% in size
KB-V1 MDR tox = qHTS assay for MDR1-selective chemotherapeutics: Primary screen using the drug-selected MDR subline cells KB-V1; KB-V1 MDR cells viability, CellTiter-Glo, 72 h; Potency, µM (series often up to 46.1 µM), hits mostly cytotoxic; hit rate 3.4% among 400,000; AID 1347076, 2019; note: % is set by controls: 0 for no effect and ±100 for the full control effect; nearly all actives have a fitted effect of over 60% in size
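Cytotoxicity toward P-gp-expressing KB-V1 cells was determined as loss of CellTiter-Glo luminescence after 72 h at 37 degrees C. Compounds were tested in quantitative HTS format across a concentration range, with curves fitted to normalized data.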
TGFb inhibitor = qHTS for Inhibitors of TGF-b; HepG2 CAGA-GFP TGF-b/SMAD3 reporter, GFP fluorescence, 18 h; TGF-beta stimulated, 500 pg/mL final; Potency, µM (top dose mostly 46.1 µM), for inactives: at the highest dose activity, negative = inhibition, hits mostly inhibitors; hit rate 1.2% among 410,000; note: % is set by controls: 0 for no effect and ±100 for the full control effect; nearly all actives have a fitted effect of over 65% in size
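Read-out: total well GFP (ex488/em500-530) summed from mean per-cell fluorescence. Cells: HEPG2 CAGA-GFP, 1% FBS DMEM, 18 h at 37 degrees C with 500 pg/mL final TGF-beta. Unstimulated wells served as the full-inhibition control; stimulated DMSO wells = 0%.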
Active calls of the source: *; i = inactive; ? = inconclusive; · = no result given; [ ] = dose if it differs, or a comment. Calls come from the whole dose curve; as a rule, active = well fitted curve in the direction sought with a large enough effect; inconclusive = small, poorly fitted or top-dose-only effect, or another doubt; inactive = no such curve, though single readings can be large; an effect the other way counts as inactive or inconclusive. Potency is the fitted concentration of half-maximal effect.

SMILES	HepG2 viability	ATXN2 expr inh	KB-3-1 tox	S2 tox	KB-V1 MDR tox	TGFb inhibitor
Clc1ccc(Cl)c(OCCCCNCc2ccccc2)c1	15.8µM*	-13.4%	i	i	i	?
CCC(C)(C)NC(=O)C1CCN(S(=O)(=O)c2ccc3c(c2)CCCN3C(C)=O)CC1	-1.3%	-3.6%	i	i	i	-21.1%
CN1CCN(C(=O)c2ccc3c(c2)N(Cc2ccc(F)cc2)C(=O)c2ccccc2S3(=O)=O)CC1	-9.7%	-8.6%	i	i	i	-19.2%
O=C(NCCc1ccncc1)c1cnn(-c2ncc3c(n2)-c2ccccc2CCC3)c1C1CC1	·	·	·	i	·	·
Cc1ccc(N2CCN(c3ccc(NCc4nc5ccccc5n4C)cc3)CC2)cc1	-17.7%	-16.1%	i	?	4.61µM*	0.0%
COc1ccc(-c2nc(C3CCCCC3)no2)cc1OC	1.4%	66.8%	i	i	16.4µM*	-5.1%
COc1ccc(Cn2c(O)c(C=Nc3ccc(C)cc3)c3ccccc3c2=O)cc1	3.9%	-13.0%	i	i	i	0.3%
COc1ccc(-c2cc(C(=O)Nc3c(C(=O)c4ccc(C)cc4)oc4ccccc34)no2)cc1	9.2%	·	·	·	·	28.1%
CC1(C)Cc2cccc(OCC(=O)Nc3ccccc3N3CCOCC3)c2O1	-0.4%	-6.5%	i	i	3.66µM*	-5.2%
CCCCc1c(-c2ccccc2)ncn1CCc1ccccc1OC	·	?	?	·	10.3µM*	·
Cc1occc1C(=O)N/N=C/c1c(O)ccc2ccccc12	-15.5%	?	6.51µM*	i	?	?
CC(Sc1nnnn1C)C(=O)NC1CCCc2ccccc21 (stereo not drawn)	-2.0%	-17.5%[11.3 µM]	i	i	i	1.0%
COC(=O)CN1C(=O)S/C(=C/c2ccc(N3CCCCC3)o2)C1=O	-98.7%	72.6%	i	?	i	189.7%
CC(=O)c1c(C)[nH]c(C(=O)CSc2nnc(-c3cccs3)n2Cc2ccccc2)c1C	-2.5%	1.1%	i	i	5.8µM*	-30.7%
N#C/C(=C/c1ccc(N2CCCCCC2)o1)c1cccc(F)c1	-16.3%	58.1%	i	i	14.6µM*	63.8%
CCCCn1c(=NC(=O)c2cc3ccccc3o2)c(C(=O)OCC)cc2c(=O)n3ccccc3nc21	-29.3%	9.2%	i	i	i	15.6%
CCCNC(=O)c1ccc2c(c1)C1C3CCC(C3)C1C(c1ccccc1)N2 (stereo not drawn)	-4.2%	-29.2%	?	i	20.6µM*	?
CC(C)C(=O)Nc1cccc(-c2csc(-c3ccccc3)n2)c1	-11.8%	63.0%	i	i	i	38.0%
COc1ccc(-c2cc3c(=O)n(CC(=O)Nc4cc(F)ccc4F)ccn3n2)cc1OC	-5.2%	7.1%	?	i	i	5.6%
CCOC(=O)c1noc2ncnc(Nc3ccc(C)c(F)c3)c12	7.2%	2.1%	i	i	i	-0.3%
COc1cccc(C2=CC(c3ccccc3)n3nnnc3N2)c1 (stereo not drawn)	-31.2%	63.5%	?	i	6.51µM*	6.9%
O=C(Nc1ccc(N2CCC(c3ccccc3)C2)c(C(=O)O)c1)c1ccc(Cl)cc1 (stereo not drawn)	-37.6%	-2.5%	i	i	i	-24.5%
COCCCNc1ncnc2sc(C(=O)N3CCCCC3)c(C)c12	·	·	·	i	·	·
Cc1ccccc1NC(=O)C1CCN(S(=O)(=O)c2ccccc2)CC1	-2.7%	·	·	·	·	-21.7%
Cc1ccc(NC(=O)CSc2nc3ccc(NC(=O)c4ccco4)cc3s2)c(C)c1	-22.6%	?	i	?	i	?
SMILES	HepG2 viability	ATXN2 expr inh	KB-3-1 tox	S2 tox	KB-V1 MDR tox	TGFb inhibitor
CC(=Nc1ccccc1)C1=C(O)CSC1=O	1.6%	29.1%	i	i	i	4.5%
COc1ccc(NCC(=O)n2c(C)c(C)c3ccccc32)cc1	-27.6%	-6.4%	11.6µM*	·	?	-19.1%
COc1ccc(NS(=O)(=O)c2ccc(Br)s2)cc1OC	-14.6%	3.4%	i	i	20.6µM*	-5.3%
Cc1ccc(C(=O)Nc2cccc([N+](=O)[O-])c2)cc1S(=O)(=O)Nc1ccc(NC(=O)c2ccccc2)cc1	3.9%	-4.2%	i	?	i	-11.6%
COc1ccc(CNC(=O)c2sc3nc4n(c(=O)c3c2C)CCCC4)cc1	-6.0%	·	·	·	·	·
O=C(NCCc1nc2ccccc2n1CCCOc1ccc2ccccc2c1)C1CCCCC1	0.5%	·	i	·	i	3.7%
FC(F)(F)c1cnc(NNC(=S)Nc2ccccc2Cl)c(Cl)c1	-48.8%	5.97µM*	16.4µM*	i	?	7.08µM*
Cc1ccccc1-c1csc(C(C)(O)c2ccccc2)n1 (stereo not drawn)	-27.5%	-3.3%	i	i	i	-21.3%
CCOc1ccc(S(=O)(=O)NCc2cccnc2)cc1C	3.4%	-13.9%	i	i	i	5.4%
Cc1ccc2c(c1)C(=O)C(=O)N2Cc1ccc(C(F)(F)F)cc1	17.8µM*	?	?	28.2µM*	?	15.8µM*
Cc1cccc(N(CC(=O)Nc2c(C)n(C)n(-c3ccccc3)c2=O)S(C)(=O)=O)c1C	-4.8%	-1.5%	i	i	i	2.82µM*
Cc1ccc2c(CNCc3ccccc3)cc(=O)oc2c1	-24.7%	?	5.17µM*	i	3.66µM*	-24.8%
CCOc1ccccc1N1CCN(C(=O)c2cccc(S(=O)(=O)N3CCOCC3)c2)CC1	-9.3%	1.3%	?	i	23.1µM*	?
O=C(Cc1ccc(Br)cc1)Nc1cccc(-c2cn3c(n2)SCC3)c1	-20.3%	-12.3%	?	i	8.2µM*	-1.1%
CCNC(=O)COC(=O)c1cc(C)n(-c2ccccc2)c1C	-2.3%	10.6%	i	i	i	1.5%
O=C(/C=C/c1ccncc1)c1ccc(NC(=O)c2ccccc2F)cc1	5.01µM*	-14.4%	?	?	?	12.6µM*

Bioassay records from PubChem BioAssay.
